Test results from PubChem BioAssay (EPA / NIEHS).
Inconclusive results are not listed. Calls of active or inactive are those of the source. How the source made its calls, unless noted: active means hit-call score of the fitted dose curve at least 0.9, where 1 is the maximum; inactive means score below 0.9.

Experiments:
[1] = target: Glucocorticoid receptor (Homo sapiens) (UniProt P04150); assay: ATG_GR_TRANS: Attagene TRANS-FACTORIAL HepG2 Assay for human Glucocorticoid Receptor (GR) (AID 2282978; active means hit-call score of the fitted dose curve at least 0.9, where 1 is the maximum;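 further: activators score as hits since higher reporter transcript over DMSO is fitted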); conditions: HepG2 Attagene TRANS GR reporter, mRNA transcription
Glucocorticoid receptor (Homo sapiens), sequence (P04150 whole entry, looked up): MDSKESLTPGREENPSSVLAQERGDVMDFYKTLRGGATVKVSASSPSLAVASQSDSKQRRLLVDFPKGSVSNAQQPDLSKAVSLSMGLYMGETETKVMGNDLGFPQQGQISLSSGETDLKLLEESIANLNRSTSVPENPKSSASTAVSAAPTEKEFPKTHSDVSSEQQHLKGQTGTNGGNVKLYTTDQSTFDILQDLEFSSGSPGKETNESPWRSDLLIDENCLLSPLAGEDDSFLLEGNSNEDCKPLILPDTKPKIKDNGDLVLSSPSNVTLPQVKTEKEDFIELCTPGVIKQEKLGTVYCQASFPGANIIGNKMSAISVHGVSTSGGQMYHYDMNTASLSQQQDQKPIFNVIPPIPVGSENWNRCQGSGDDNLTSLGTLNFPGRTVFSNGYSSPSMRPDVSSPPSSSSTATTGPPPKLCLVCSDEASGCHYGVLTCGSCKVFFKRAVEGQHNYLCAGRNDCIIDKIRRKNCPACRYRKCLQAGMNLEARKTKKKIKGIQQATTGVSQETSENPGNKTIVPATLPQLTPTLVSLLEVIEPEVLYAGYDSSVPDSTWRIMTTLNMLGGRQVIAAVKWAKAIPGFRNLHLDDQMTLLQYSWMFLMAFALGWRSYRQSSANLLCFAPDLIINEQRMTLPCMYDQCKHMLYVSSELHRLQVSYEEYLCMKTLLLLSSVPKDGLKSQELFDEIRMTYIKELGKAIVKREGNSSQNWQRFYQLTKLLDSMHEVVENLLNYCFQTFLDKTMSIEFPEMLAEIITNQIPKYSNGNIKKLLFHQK
Procedure, shortened: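 After 24 h incubation with test chemical, transfected HepG2 cells were lysed for RNA; reporter cDNA was amplified, FAM-labelled, HpaI-digested and sized on a capillary analyser. Signal gain relative to DMSO was scored.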

[2] = target: Bile acid receptor (Homo sapiens) (UniProt Q96RI1); assay: ATG_FXR_TRANS: Attagene TRANS-FACTORIAL HepG2 Assay for Farnesoid X Receptor (FXR) (AID 2282979; active means hit-call score of the fitted dose curve at least 0.9, where 1 is the maximum;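 further: hits raise reporter mRNA above DMSO so AC50 marks FXR activation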); conditions: HepG2 Attagene TRANS FXR-GAL4 reporter transcription
Bile acid receptor (Homo sapiens), sequence (Q96RI1 whole entry, looked up, the tested form may be a part): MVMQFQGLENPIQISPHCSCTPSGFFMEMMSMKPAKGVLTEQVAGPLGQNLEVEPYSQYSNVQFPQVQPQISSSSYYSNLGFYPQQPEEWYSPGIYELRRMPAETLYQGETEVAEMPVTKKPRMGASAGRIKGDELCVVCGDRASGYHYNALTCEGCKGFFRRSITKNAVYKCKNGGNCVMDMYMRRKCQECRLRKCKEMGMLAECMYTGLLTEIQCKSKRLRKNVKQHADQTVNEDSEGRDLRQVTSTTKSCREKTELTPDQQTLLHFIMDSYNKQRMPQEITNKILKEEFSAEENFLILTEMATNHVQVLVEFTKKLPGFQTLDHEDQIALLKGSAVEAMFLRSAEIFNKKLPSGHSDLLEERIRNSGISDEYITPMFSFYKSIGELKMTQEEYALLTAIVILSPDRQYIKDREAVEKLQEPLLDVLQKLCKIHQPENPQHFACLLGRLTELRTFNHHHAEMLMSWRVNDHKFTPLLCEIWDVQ
Procedure, shortened: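 Transient transfection of HepG2 with multiplexed GAL4-UAS reporter units; exogenous FXR-GAL4 chimera. Dose 24 h → TriZol RNA → oligo(dT) RT → PCR, 6-FAM primer extension, HpaI cut → CE. Gain vs DMSO.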

[3] = target: Oxysterols receptor LXR-alpha (Homo sapiens) (UniProt Q13133); assay: ATG_LXRa_TRANS: Attagene TRANS-FACTORIAL HepG2 Assay for human Liver X Receptor alpha (LXRa) (AID 2282980; active means hit-call score of the fitted dose curve at least 0.9, where 1 is the maximum); conditions: HepG2 Attagene TRANS reporter, LXRa transactivation
Oxysterols receptor LXR-alpha (Homo sapiens), sequence (Q13133 whole entry, looked up, the tested form may be a part): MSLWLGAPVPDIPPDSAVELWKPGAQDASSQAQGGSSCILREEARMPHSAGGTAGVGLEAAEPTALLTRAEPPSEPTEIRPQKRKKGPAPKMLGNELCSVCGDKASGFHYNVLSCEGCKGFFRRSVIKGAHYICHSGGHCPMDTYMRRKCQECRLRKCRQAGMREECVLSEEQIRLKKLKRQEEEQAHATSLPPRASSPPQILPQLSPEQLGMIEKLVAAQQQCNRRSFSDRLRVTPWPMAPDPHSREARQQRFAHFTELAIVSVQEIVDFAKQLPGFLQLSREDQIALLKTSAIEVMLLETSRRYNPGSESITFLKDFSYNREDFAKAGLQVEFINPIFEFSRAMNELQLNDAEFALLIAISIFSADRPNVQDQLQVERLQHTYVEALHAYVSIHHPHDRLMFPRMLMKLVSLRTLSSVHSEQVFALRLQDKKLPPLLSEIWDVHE
Procedure, shortened: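 Transfect HepG2 with GAL4-UAS multiplex reporter constructs (TRANS format, chimeric receptor-GAL4); treat 24 h; extract RNA, reverse-transcribe, PCR-amplify, FAM-label, HpaI-digest; resolve fragments by capillary electrophoresis. Upward response vs DMSO.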

[4] = target: Oxysterols receptor LXR-beta (Homo sapiens) (UniProt P55055); assay: ATG_LXRb_TRANS: Attagene TRANS-FACTORIAL HepG2 Assay for human Liver X Receptor beta (LXRb) (AID 2282981; active means hit-call score of the fitted dose curve at least 0.9, where 1 is the maximum); conditions: HepG2 Attagene TRANS GAL4-LXRb reporter, mRNA
Oxysterols receptor LXR-beta (Homo sapiens), sequence (P55055 whole entry, looked up, the tested form may be a part): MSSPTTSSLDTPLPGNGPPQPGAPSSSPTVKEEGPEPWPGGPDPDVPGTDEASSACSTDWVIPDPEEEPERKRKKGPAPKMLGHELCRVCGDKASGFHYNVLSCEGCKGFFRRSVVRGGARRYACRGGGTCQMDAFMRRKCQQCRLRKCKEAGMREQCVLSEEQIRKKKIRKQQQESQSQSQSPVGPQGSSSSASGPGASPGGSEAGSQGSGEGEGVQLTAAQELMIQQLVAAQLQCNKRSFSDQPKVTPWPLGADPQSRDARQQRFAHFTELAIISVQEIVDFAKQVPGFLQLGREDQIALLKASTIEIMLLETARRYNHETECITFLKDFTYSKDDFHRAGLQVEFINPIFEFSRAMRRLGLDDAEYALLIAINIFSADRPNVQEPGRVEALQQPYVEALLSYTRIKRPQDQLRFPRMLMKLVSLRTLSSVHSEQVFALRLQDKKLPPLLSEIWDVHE
Procedure, shortened: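 Transient transfection HepG2 (multiplexed RTUs, GAL4-UAS); NR-Gal4 chimera; 24 h exposure; RNA → RT-PCR → 6-FAM primer extension → HpaI → CE; increase vs DMSO.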

[5] = ATG_M_06_TRANS: Attagene TRANS-FACTORIAL HepG2 Assay for M06 Transcription Factor (Internal Marker) (AID 2282983; active means hit-call score of the fitted dose curve at least 0.9, where 1 is the maximum); conditions: HepG2 Attagene TRANS M06 internal marker reporter
Procedure, shortened: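 Transfect HepG2 with MRTUs → dose compounds 24 h → isolate RNA, oligo(dT) RT → PCR with reporter primers → 6-FAM primer extension → HpaI digest → CE fragment analysis. Positive direction vs DMSO.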

[6] = target: Transcriptional activator Myb (Homo sapiens) (UniProt P10242); assay: ATG_Myb_CIS: Attagene CIS-FACTORIAL HepG2 Assay for human Myeloblastosis (Myb) Proto-Oncogene Transcription Factor (AID 2282986); conditions: HepG2 Attagene CIS-FACTORIAL Myb reporter transcription; actives raise or lower the signal
Transcriptional activator Myb (Homo sapiens), sequence (P10242 whole entry, looked up): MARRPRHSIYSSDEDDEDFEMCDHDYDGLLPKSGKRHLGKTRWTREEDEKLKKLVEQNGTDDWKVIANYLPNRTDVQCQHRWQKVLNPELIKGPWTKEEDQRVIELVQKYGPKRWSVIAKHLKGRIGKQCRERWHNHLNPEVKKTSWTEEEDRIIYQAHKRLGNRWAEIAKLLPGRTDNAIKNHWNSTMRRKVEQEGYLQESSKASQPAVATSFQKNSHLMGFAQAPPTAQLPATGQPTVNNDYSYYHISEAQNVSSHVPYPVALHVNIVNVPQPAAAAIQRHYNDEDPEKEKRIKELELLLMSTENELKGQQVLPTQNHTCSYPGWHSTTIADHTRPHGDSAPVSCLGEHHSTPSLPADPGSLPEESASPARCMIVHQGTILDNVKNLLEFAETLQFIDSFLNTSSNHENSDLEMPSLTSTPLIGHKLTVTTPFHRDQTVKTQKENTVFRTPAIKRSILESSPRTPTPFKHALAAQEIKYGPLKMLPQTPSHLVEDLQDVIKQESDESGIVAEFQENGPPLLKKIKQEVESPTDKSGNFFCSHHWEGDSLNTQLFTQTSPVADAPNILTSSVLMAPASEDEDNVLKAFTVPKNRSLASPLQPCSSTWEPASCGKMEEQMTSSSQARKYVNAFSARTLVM
Procedure, shortened: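 After 24 h of compound dosing, total RNA from transfected HepG2 cells is reverse-transcribed and the reporter sequences amplified, labeled and separated by capillary electrophoresis. Values come from bidirectional fitting against DMSO.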

[7] = target: Nuclear respiratory factor 1 (Homo sapiens) (UniProt Q16656); assay: ATG_NRF1_CIS: Attagene CIS-FACTORIAL HepG2 Assay for human Nuclear Respiratory Factor 1 (NRF1) Orphan Gene (AID 2282987); conditions: HepG2 NRF1 cis-element reporter, Attagene multiplex; actives raise or lower the signal
Procedure, shortened: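 Measured: fluorescent reporter-specific RT-PCR products from transfected HepG2 cells, separated by capillary electrophoresis. Exposure lasted 24 h. Analysis used bidirectional curve fitting with DMSO as negative control.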

[8] = ATG_NFI_CIS: Attagene CIS-FACTORIAL HepG2 Assay for human Nuclear Factor I (NFI) (AID 2282989); conditions: HepG2 cis-regulatory reporter, NFI response element transcription; actives raise or lower the signal
Procedure, shortened: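 Transient MRTU transfection of HepG2 → 24 h chemical dosing → total RNA, oligo(dT) RT → PCR, 6-FAM primer extension, HpaI cut → capillary electrophoresis. Endpoint fitted bidirectionally relative to DMSO.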

[9] = ATG_NF_kB_CIS: Attagene CIS-FACTORIAL HepG2 Assay for human Nuclear Factor Kappa B (NF-kB) (AID 2282991); conditions: HepG2 Attagene cis-factorial NF-kB reporter mRNA; actives raise or lower the signal
Procedure, shortened: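 Fluorescence of labelled RT-PCR products separated by capillary electrophoresis gives reporter mRNA levels from transfected HepG2 cells exposed 24 h; values are fitted in both directions relative to DMSO.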

[10] = ATG_NRF2_ARE_CIS: Attagene CIS-FACTORIAL HepG2 Assay for human Nuclear Factor Erythroid 2 Related Factor 2 (NFR2) response to Antioxidant Response Elements (ARE) (AID 2282992); conditions: HepG2 Attagene ARE/NRF2 reporter, transcription factor activity; actives raise or lower the signal
Procedure, shortened: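 Multiplexed reporter mRNA profiling in HepG2 after a 24 h chemical exposure. Curves fitted in both directions relative to DMSO negative control.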

[11] = ATG_Oct_MLP_CIS: Attagene CIS-FACTORIAL HepG2 Assay for human Octamer-Binding Transcription Factor (Oct) (AID 2282993); conditions: HepG2 Attagene cis-factorial Oct reporter, mRNA; actives raise or lower the signal
Procedure, shortened: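 Transient MRTU transfection of HepG2 → 24 h compound treatment → RNA isolation, reverse transcription, PCR → 6-FAM primer extension, HpaI digest → capillary electrophoresis. Activity fitted both directions against DMSO.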

[12] = BSK_3C_TissueFactor: BioMAP Diversity Plus: 3C Assay for Tissue Factor Biomarker Activity (AID 2282997); conditions: BioMAP 3C HUVEC, tissue factor biomarker readout; actives raise or lower the signal
Procedure, shortened: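 ELISA read-out of Tissue Factor levels on human umbilical vein endothelium collected 24 h after chemical dosing. Gain or loss of signal was fitted relative to DMSO.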

[13] = BSK_3C_uPAR: BioMAP Diversity Plus: 3C Assay for Urokinase-type plasminogen activator receptor (uPAR) Biomarker Activity (AID 2282998); conditions: BioMAP 3C HUVEC, uPAR biomarker ELISA; actives raise or lower the signal
Procedure, shortened: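 ELISA readout of uPAR on human vascular endothelium (umbilical vein primary cells), taken 24 h after chemical dosing. Increases and decreases are both fitted relative to DMSO vehicle.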

[14] = BSK_3C_VCAM1: BioMAP Diversity Plus: 3C Assay for Vascular cell adhesion molecule 1 (VCAM1) Biomarker Activity (AID 2282999); conditions: BioMAP 3C HUVEC, VCAM1 ELISA, cytokine-stimulated; actives raise or lower the signal
Procedure, shortened: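 Endothelial cells from human umbilical vein are treated with test chemical. At 24 h, VCAM-1 is measured by ELISA, and responses in either direction are fitted relative to DMSO.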

[15] = BSK_4H_Eotaxin3: BioMAP Diversity Plus: 4H Assay for Eotaxin 3 Biomarker Activity (AID 2283000); conditions: primary human endothelial cells (HUVEC); actives raise or lower the signal
Procedure, shortened: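 Chemicals were added to human umbilical vein endothelium cultures, and Eotaxin-3 was quantified by ELISA at 24 h. Values were derived by bidirectional fitting with DMSO serving as negative control and activity baseline.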

[16] = target: Nuclear receptor subfamily 4 group A member 2 (Homo sapiens) (UniProt P43354); assay: ATG_NURR1_TRANS: Attagene TRANS-FACTORIAL HepG2 Assay for human Nuclear Receptor Related Protein 1 (NURR1) (AID 2282985; active means hit-call score of the fitted dose curve at least 0.9, where 1 is the maximum); conditions: HepG2 Attagene TRANS reporter, mRNA readout
Nuclear receptor subfamily 4 group A member 2 (Homo sapiens), sequence (P43354 whole entry, looked up, the tested form may be a part): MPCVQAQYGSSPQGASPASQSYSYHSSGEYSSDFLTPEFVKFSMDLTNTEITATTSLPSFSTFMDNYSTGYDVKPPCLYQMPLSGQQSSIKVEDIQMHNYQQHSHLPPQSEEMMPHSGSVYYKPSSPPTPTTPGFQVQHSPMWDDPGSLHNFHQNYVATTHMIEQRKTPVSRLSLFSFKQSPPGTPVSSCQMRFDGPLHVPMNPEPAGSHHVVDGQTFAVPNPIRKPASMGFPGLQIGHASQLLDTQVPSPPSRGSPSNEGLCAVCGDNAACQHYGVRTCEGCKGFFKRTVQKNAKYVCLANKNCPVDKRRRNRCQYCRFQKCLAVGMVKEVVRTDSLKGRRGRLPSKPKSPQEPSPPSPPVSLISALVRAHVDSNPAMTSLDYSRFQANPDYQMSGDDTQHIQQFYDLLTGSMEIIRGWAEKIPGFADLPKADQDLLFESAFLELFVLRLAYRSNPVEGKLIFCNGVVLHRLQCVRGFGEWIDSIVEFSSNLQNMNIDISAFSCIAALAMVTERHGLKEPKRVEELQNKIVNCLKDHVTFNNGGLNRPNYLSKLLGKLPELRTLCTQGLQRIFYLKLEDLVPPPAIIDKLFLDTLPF
Procedure, shortened: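 Transient transfection of HepG2, human liver cells, with multiple GAL4-UAS reporter transcription units. Cells dosed 24 h, RNA isolated, reverse-transcribed, PCR-amplified, FAM-labelled, HpaI-digested, sized by capillary electrophoresis. DMSO served as negative control.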

[17] = target: Myc proto-oncogene protein (Homo sapiens) (UniProt P01106); assay: ATG_Myc_CIS: Attagene CIS-FACTORIAL HepG2 Assay for human Myelocytomatosis (Myc) Proto-Oncogene Transcription Factor (AID 2282990); conditions: HepG2, Attagene cis-reporter transcription factor activity; actives raise or lower the signal
Myc proto-oncogene protein (Homo sapiens), sequence (P01106 whole entry, looked up): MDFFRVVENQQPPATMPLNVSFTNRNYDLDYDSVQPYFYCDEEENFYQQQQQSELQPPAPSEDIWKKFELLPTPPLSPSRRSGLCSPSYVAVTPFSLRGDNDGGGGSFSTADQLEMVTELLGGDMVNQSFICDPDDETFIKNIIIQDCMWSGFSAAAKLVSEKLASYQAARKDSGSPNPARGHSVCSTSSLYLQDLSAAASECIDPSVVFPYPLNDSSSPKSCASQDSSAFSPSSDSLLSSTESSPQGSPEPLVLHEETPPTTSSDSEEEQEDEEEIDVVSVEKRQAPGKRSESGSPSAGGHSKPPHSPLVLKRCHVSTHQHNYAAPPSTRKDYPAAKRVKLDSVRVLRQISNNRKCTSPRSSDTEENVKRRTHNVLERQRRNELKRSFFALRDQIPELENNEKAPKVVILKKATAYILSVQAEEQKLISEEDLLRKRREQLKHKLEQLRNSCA
Procedure, shortened: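 HepG2, transient MRTU transfection (cis promoters, endogenous TFs); 24 h dosing; TriZol RNA → oligo(dT) RT → PCR → 6-FAM primer extension → HpaI cut → CE. Bidirectional fit vs DMSO.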

[18] = target: Cellular tumor antigen p53 (Homo sapiens) (UniProt P04637); assay: ATG_p53_CIS: Attagene CIS-FACTORIAL HepG2 Assay for human p53 Transcription Factor (AID 2282994); conditions: HepG2 p53 cis-element reporter, Attagene mRNA; actives raise or lower the signal
Cellular tumor antigen p53 (Homo sapiens), sequence (P04637 whole entry, looked up): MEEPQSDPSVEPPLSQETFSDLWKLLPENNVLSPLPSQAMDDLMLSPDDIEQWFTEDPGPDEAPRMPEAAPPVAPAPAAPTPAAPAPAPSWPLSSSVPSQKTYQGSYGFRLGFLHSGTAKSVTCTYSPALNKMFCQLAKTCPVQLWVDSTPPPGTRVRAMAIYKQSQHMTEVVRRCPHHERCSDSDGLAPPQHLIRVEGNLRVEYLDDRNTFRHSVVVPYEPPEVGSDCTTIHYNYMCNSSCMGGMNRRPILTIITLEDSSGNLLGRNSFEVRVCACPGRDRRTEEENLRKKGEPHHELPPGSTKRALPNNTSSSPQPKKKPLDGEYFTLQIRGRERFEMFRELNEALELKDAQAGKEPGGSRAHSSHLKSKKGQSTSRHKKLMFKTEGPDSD
Procedure, shortened: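 Multiplexed reporter mRNA assay in human HepG2 liver cells; cis-regulated units report endogenous factor activity. Values come from bidirectional curve fitting against DMSO negative control after 24 h treatment.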

[19] = target: Hepatocyte nuclear factor 4-alpha (Homo sapiens) (UniProt P41235); assay: ATG_HNF4a_TRANS: Attagene TRANS-FACTORIAL HepG2 Assay for human Hepatocyte Nuclear Factor 4 alpha (HNF4a) (AID 2282982; active means hit-call score of the fitted dose curve at least 0.9, where 1 is the maximum); conditions: HepG2 HNF4a transactivation reporter, mRNA readout
Hepatocyte nuclear factor 4-alpha (Homo sapiens), sequence (P41235 whole entry, looked up, the tested form may be a part): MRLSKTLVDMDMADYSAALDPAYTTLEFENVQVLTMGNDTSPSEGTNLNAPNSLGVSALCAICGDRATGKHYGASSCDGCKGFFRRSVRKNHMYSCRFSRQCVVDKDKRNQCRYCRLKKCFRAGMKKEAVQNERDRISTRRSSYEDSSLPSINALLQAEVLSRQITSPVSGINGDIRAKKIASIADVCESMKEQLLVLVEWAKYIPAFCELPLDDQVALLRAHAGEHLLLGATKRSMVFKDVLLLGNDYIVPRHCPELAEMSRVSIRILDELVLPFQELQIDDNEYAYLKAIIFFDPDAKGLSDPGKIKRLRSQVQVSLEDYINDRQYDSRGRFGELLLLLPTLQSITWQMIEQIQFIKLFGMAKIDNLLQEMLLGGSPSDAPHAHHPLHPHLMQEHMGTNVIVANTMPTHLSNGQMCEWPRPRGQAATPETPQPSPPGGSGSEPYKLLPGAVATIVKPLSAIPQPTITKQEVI
Procedure, shortened: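 Readout is fluorescent reporter-transcript fragments resolved by capillary electrophoresis after RT-PCR from HepG2 cells dosed for 24 h. Cells carried transfected GAL4-UAS reporter constructs measuring exogenous NR-GAL4 chimera activity; DMSO served as baseline.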

[20] = ATG_M_32_TRANS: Attagene TRANS-FACTORIAL HepG2 Assay for M32 Transcription Factor (Internal Marker) (AID 2282984; active means hit-call score of the fitted dose curve at least 0.9, where 1 is the maximum;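 further: transcript level of a background control reporter unit measured by RT-PCR and capillary electrophoresis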); conditions: HepG2 Attagene TRANS M32 internal marker reporter
Procedure, shortened: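 Measures reporter mRNA induction in human HepG2 liver cells after 24 h chemical treatment. Transcripts from transiently transfected GAL4-UAS reporter units are amplified, fluorescently labelled and sized by capillary electrophoresis; gain of signal relative to DMSO.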

Measured: AC50

O=C(O)[C@H](O)[C@@H](O)C(=O)O
not listed: [16] | [17] | [18] | [19] | [20]
inactive: all other assays above

FC(F)(F)COC(OCC(F)(F)F)OCC(F)(F)F
not listed: [3] | [19] | [20]
inactive: all other assays above

NCC(F)(F)C(F)(F)C(F)(F)C(F)(F)F
not listed: [4]
inactive: all other assays above

CCc1ccc(O)c(C(C)(C)C)c1
active: [16] 53.4 µM | [17] 33.4 µM | [12] 32.2 µM | [13] 39.3 µM | [14] 34.6 µM | [15] 39 µM
not listed: [2] | [4] | [5] | [10] | [19]
inactive: all other assays above

NC(=O)N(O)[C@@H]1COc2cc(OCc3ccccc3)ccc21
not listed: [10] | [16] | [18]
inactive: all other assays above

Cc1ccc(S(=O)(=O)NC(=O)NN2CCCCCC2)cc1
not listed: [2] | [10] | [17] | [18] | [19]
inactive: all other assays above

C[C@]12C=CC(=O)C=C1CC[C@H]1[C@@H]3C[C@@H](O)[C@](O)(C(=O)CO)[C@@]3(C)C[C@H](O)[C@@]12F
active: [1] 0.0585 µM
not listed: [2] | [4] | [9] | [20]
inactive: all other assays above

CCCCCCCC1CCC(=O)O1 (stereo not given)
inactive: [1] | [2] | [20] | [6] | [17] | [11] | [18] | [12] | [13] | [14] | [15]
